The source of these data is PubChem BioAssay (NCATS).

Values joined by “and” are separate entries in the source; they are usually repeats but may differ in a detail not shown here. Equal entries are not always repeated. Records with an inconclusive call do not appear. Active and inactive are the calls of the source. Unless noted, the call rests on the fitted dose curve.

A short description of assay [1]: Cell Viability - SH-SY5Y (AID 544; active means well fitted curve in the direction sought with a large enough effect; an effect the other way counts as inactive or inconclusive;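 further: 0% = DMSO alone and -100% = 100 µM tamoxifen; nearly all actives have a fitted effect of over 55% in size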). Conditions: SH-SY5Y neuroblastoma cell viability; viability change, negative = cytotoxic: at 92.2 µM (top of the series). An outline of the steps:
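Luminescent ATP read-out (CellTiter-Glo) measures loss of viable SH-SY5Y neuroblastoma cells after 40 hr compound exposure at 37 °C. AC50 values derive from standard Hill modelling of qHTS concentration-response data.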

Assay [2] is described as follows: Cell Viability - LYMP1-003 - Assay at 40 hr (AID 964; active means well fitted curve in the direction sought with a large enough effect; an effect the other way counts as inactive or inconclusive; further: on the % scale 0 is the no-effect control and ±100 the full control effect; nearly all actives have a fitted effect of over 60% in size). An outline of the steps:
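Cells were seeded at 2500 per well and incubated 5 hr at 37 C. Compounds were added across a concentration series and left 40 hr at 37 C. CellTiter-Glo was added for 30 min at room temperature before luminescence reading.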

Assay [3] is described as follows: Cell Viability - LYMP2-009 (AID 968; active means well fitted curve in the direction sought with a large enough effect; an effect the other way counts as inactive or inconclusive;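 further: cells exposed to compound for 24 h at 37 °C; 0% = DMSO alone and the full-kill end = tetraoctylammonium bromide at 92 µM; nearly all actives have a fitted effect of over 55% in size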).
Assay [4] in a line: Cell Viability - LYMP2-017 (AID 972; active means well fitted curve in the direction sought with a large enough effect; an effect the other way counts as inactive or inconclusive;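 further: cells exposed to compound for 24 hours at 37 °C; on the % scale 0 is the no-effect control and ±100 the full control effect; nearly all actives have a fitted effect of over 55% in size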). An outline of the steps:
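2500 cells/well, 5 h 37 C; cpd 24 h 37 C in complete medium; CellTiter-Glo, 30 min RT; luminescence (ATP). AC50 via Hill fit, qHTS.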

Assay [5] addresses Bile acid receptor (Homo sapiens) (UniProt Q96RI1). Kind of assay: qHTS assay for small molecule antagonists of farnesoid X receptor signaling (AID 588526). Further: on the % scale 0 is the no-effect control and ±100 the full control effect. In outline: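 Antagonist mode: titrated compounds tested against chenodeoxycholic acid stimulation (normalized to 50 uM CDCA and DMSO) in GeneBLAzer HEK293T cells for 16 h. Beta-lactamase read by CCF4 fluorescence; IC50 from Hill fits.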
A general note: Quantitative high-throughput screening tests each substance at several concentrations.

Assay [6] shares this target. The assay can be described thus: qHTS assay for small molecule agonists of farnesoid X receptor signaling (AID 588527).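 Further: 0% = vehicle basal and 100% = reference agonist.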 Conditions: HEK293T FXR-UAS-bla, beta-lactamase ratio, 16 h; stronger effect = higher value. In outline:
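FXR-UAS-bla HEK293T, 10% dialyzed FBS; cpds up to 92 uM titration, 16 h 37 C; CCF4 dye 2 h RT; fluorescence. Normalized to chenodeoxycholic acid 100 uM (100%) and DMSO (0%); Hill fit gives EC50, efficacy.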

Assay [7] addresses Vitamin D3 receptor (Homo sapiens) (UniProt P11473). The assay can be described thus: qHTS assay for small molecule antagonists of vitamin D receptor signaling (AID 588541).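 Further: receptor activated by calcitriol during compound treatment; on the % scale 0 is the no-effect control and ±100 the full control effect.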 In outline:
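VDR-UAS-bla HEK293T cells in 2% charcoal-stripped FBS were stimulated with 1-alpha,25-dihydroxyvitamin D3 (3 nM final) plus compound for 16 h at 37 C. The beta-lactamase CCF4 readout was normalized to 50 nM agonist and DMSO, and Hill fits gave IC50.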

Assay [8] shares this target. Kind of assay: qHTS assay for small molecule agonists of vitamin D receptor signaling (AID 588543).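 Further: 0% = DMSO basal and 100% = reference agonist control.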 In outline: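 qHTS in agonist mode: compound titrations stimulate a VDR-driven β-lactamase reporter in HEK293T cells over 16 h at 37 °C. Response normalized to 50 nM 1α,25-dihydroxyvitamin D3 = 100%, DMSO = 0%; Hill fitting gives EC50 and maximal response.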
In assay [9] the target is Thyroid hormone receptor beta (Homo sapiens) (UniProt P10828). Kind of assay: qHTS assay for small molecule agonists of thyroid hormone receptor beta signaling (AID 588545). An outline of the steps: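 Agonist-mode beta-lactamase reporter assay, HEK 293 cells, 2% charcoal/dextran FBS; cells plated 4 hrs, compound 18 hrs at 37 C, CCF4 2 hrs RT. Normalized to 10 nM T3 (100%) and DMSO (0%); Hill fit gives EC50, efficacy.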

In assay [10] the target is Retinoic acid receptor RXR-alpha (Homo sapiens) (UniProt P19793). The assay can be described thus: qHTS assay for small molecule antagonists of retinoid X receptor alpha signaling (AID 588546; active means well fitted inhibition curve with a large enough effect in the signal ratio, with a control signal flat, not every such curve was filed as active; the % refers to the signal ratio;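 further: cells stimulated with 9-cis-retinoic acid as agonist; on the % scale 0 is the no-effect control and ±100 the full control effect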). Conditions: HEK293T RXRa-UAS-bla, beta-lactamase ratio, antagonist mode. In outline:
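Beta-lactamase reporter inhibition, read as CCF4 fluorescence ratio (ex 405, em 460/530 nm) after 2 h at RT. HEK293T UAS-bla cells, 2500/well, were stimulated with 9-cis-RA at 500 or 100 nM final alongside test compound for 18 h at 37 C.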

Assay [11] can be described thus: qHTS assay for small molecule agonists of the antioxidant response element (ARE) signaling pathway (AID 651741; active means well fitted activation curve with a large enough effect in the signal ratio; the % refers to the signal ratio; further: % of control where 0% means no effect). An outline of the steps:
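CellSensor ARE-bla HepG2 cells (2,000/well) carrying ARE-driven beta-lactamase, exposed 16 h at 37 C. LiveBLAzer B/G FRET substrate added for 2 h at room temperature; fluorescence intensity read.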

The nature of assay [12]: qHTS assay for small molecule activators of the nuclear factor-kappa B (NF-kB) signaling pathway (AID 651749; active means well fitted activation curve with a large enough effect in the signal ratio; the % refers to the signal ratio; further: % of control where 0% means no effect). Conditions: NF-kB-bla ME-180 cells, beta-lactamase FRET ratio, 16 h; activation: stronger effect = higher value. In outline:
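NF-kB-bla ME-180 cells carrying a beta-lactamase reporter under an NF-kB response element, 2,000 cells/well, exposed to compound for 16 hr at 37C; FRET-based beta-lactamase fluorescence read-out of pathway activation.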

Assay [13] is described as follows: qHTS assay for small molecule activators of the human pregnane X receptor (PXR) signaling pathway (AID 720659; call rule not given here; further: 0% is about no effect).
Assay [14] can be described thus: Cell Viability - BJ (AID 421).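 Further: potency means the concentration at half of the fitted maximal effect; cells exposed to compound for 40 hours at 37 °C before readout.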 The following applies: BJ fibroblast viability, qHTS. An outline of the steps: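 Luminescent ATP signal (CellTiter-Glo, 20 min at room temperature) served as the read-out of viable BJ cells after 40 hours of compound treatment. Responses were scaled between DMSO and 100 uM tamoxifen, and AC50 values were obtained by Hill modeling.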

A short description of assay [15]: Cellular Toxicity (caspase-3) N2a (AID 665; active means well fitted curve in the direction sought with a large enough effect; an effect the other way counts as inactive or inconclusive;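 further: compound exposure lasted 16 h at 37 °C before readout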). The following applies: N2a cells, luminescence, normalized: DMSO 0%, 10 µM staurosporine 100%; at 92.2 µM (top of the series). An outline of the steps:
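N2a cells, 1500/well, 5 h settle at 37 °C; cpd 16 h, 37 °C; Caspase-Glo 3/7, 1 h RT; luminescence. Norm: DMSO = 0, 10 uM staurosporine = 100%. AC50, Hill fit.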

The nature of assay [16]: qHTS assay for small molecule antagonists of peroxisome proliferator-activated receptor delta signaling (AID 588535).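 Further: cells co-treated with a PPAR-delta agonist as stimulator during compound exposure.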 Conditions: HEK293T PPARd-UAS-bla, beta-lactamase FRET ratio, 18 h; 460 nm channel. An outline of the steps: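 Antagonist-mode beta-lactamase reporter (GeneBLAzer PPAR-delta-UAS-bla) in HEK293T cells, 2% charcoal/dextran FBS, 4000 cells/well. Compound titrations, 18 h at 37 C; CCF4 ratio read, IC50 and efficacy from Hill fits.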

Assay [17] can be described thus: qHTS assay for small molecule agonists of the antioxidant response element (ARE) signaling pathway measured by Nrf2-dependant transcriptional activity - cell viability counter screen (AID 720653; active means well fitted curve in the direction sought with a large enough effect in the repeat runs; an effect the other way counts as inactive or inconclusive; further: on the % scale 0 is the no-effect control and ±100 the full control effect). The following applies: ARE-bla HepG2 viability, CellTiter-Glo ATP luminescence, 16 h; stronger effect = lower value. An outline of the steps: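 ARE-bla HepG2 cells treated with compounds for 16 h at 37C; this counter screen measures viability as intracellular ATP by CellTiter-Glo luminescence after 30 min at room temperature.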

A short description of assay [18]: qHTS Assay for Identification of Small Molecule Inducers of Hypoxia Response (AID 2120; active means well fitted curve in the direction sought with a large enough effect in the signal ratio, with a control signal flat, not every such curve was filed as active; the % refers to the signal ratio; further: 0% is about no effect). In outline:
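ME-180 HRE-bla cells plated in Opti-MEM/0.5% dialyzed FBS, rested 4-5 h, then dosed with compound titrations by pin tool. After 17 h at 37 degrees C, CCF4 dye loaded 2.5 h at RT; 460/530 nm ratio gave %Activity and AC50.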

Sequence of Bile acid receptor (Homo sapiens) (Q96RI1 whole entry, looked up): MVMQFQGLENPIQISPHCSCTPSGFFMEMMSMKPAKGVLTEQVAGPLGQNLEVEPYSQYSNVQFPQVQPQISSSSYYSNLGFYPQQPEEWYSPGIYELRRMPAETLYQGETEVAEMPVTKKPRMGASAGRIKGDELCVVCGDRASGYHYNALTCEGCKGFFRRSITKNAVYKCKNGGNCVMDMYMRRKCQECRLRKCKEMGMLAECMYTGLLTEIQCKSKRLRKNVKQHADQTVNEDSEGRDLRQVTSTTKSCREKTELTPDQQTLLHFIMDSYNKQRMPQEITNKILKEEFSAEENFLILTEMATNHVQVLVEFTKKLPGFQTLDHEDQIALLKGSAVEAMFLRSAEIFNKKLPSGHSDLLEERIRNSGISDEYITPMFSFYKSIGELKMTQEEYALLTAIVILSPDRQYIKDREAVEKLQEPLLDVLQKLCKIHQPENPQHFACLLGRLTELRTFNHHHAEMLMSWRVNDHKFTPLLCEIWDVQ
Sequence of Retinoic acid receptor RXR-alpha (Homo sapiens) (P19793 whole entry, looked up): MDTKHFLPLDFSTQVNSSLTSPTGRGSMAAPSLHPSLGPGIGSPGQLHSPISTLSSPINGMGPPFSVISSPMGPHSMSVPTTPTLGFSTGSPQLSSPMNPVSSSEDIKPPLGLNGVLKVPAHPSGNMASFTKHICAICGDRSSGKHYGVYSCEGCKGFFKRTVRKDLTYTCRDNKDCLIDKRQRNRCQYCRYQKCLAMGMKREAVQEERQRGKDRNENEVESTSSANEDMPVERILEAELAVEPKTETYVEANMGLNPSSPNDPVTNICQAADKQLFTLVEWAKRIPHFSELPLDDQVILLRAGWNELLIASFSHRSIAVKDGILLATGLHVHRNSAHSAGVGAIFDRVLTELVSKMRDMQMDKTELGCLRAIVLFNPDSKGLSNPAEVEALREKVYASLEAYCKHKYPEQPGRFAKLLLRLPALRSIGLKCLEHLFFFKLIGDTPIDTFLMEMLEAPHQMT
Sequence of Vitamin D3 receptor (Homo sapiens) (P11473 whole entry, looked up): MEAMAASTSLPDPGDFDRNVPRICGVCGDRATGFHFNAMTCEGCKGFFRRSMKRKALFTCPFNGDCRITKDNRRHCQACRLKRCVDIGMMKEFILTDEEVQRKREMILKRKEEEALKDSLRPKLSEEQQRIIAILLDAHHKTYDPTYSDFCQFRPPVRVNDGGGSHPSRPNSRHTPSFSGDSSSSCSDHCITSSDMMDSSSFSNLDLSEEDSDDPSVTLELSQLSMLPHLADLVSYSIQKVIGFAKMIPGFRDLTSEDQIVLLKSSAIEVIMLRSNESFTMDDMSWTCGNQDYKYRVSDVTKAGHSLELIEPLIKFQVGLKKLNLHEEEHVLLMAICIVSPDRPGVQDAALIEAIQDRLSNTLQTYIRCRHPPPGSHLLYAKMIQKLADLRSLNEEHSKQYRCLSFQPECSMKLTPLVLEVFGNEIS
Sequence of Thyroid hormone receptor beta (Homo sapiens) (P10828 whole entry, looked up): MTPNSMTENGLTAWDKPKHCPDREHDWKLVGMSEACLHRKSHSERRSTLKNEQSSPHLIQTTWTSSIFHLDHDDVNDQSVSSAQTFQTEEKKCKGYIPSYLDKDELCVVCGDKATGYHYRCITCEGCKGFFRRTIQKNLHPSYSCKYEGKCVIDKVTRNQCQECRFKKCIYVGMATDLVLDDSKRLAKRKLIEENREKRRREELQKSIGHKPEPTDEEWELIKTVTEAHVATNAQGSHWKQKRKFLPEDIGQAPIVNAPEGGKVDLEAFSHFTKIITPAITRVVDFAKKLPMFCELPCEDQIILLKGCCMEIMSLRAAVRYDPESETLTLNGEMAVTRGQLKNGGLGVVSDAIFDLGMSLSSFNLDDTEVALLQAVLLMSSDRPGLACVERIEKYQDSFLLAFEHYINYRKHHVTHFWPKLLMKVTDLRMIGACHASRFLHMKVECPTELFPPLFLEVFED

`c1ccc2c(c1)CCCC2`: the Potency entry in assay [1], in [2], in [3], in assay [4] and in assay [11] was “inactive” in each case. Further, the call in assay [5], in assay [7], in assay [8], in assay [9] and in assay [13] was inactive. Besides, the activation in assay [6] was -2.64% (inactive); in assay [12], -0.796% (inactive). For the same compound, in [10], the max response is 7.45% (inactive).
Turning to `C=CC1CC=CCC1` (stereo not given), the Potency in [14] was > 92 µM (inactive). Besides, the Potency entry in assay [1], in assay [2], in assay [3] and in [11] was “inactive” each time. For the same compound, in [15], the caspase-3 activation is -0.281% (inactive). Moreover, the result in [5], in assay [7], in assay [8], in assay [9] and in assay [13] was inactive. The activation in [6] is 1.2% (inactive) and -0.94% (inactive); in assay [12] it was 0.91% (inactive) and -0.814% (inactive). In addition, the max response is 33.6% and -2.58% in [16]; 12.3% (inactive) and -16.5% (inactive) in assay [10]; 1.14% (inactive) and 1.26% (inactive) in assay [17].
For `Cc1cccc(C#N)c1`, the Potency in assay [14] is > 92 µM (inactive). Moreover, the Potency entry in [1], in assay [3] and in assay [4] was “inactive” in each case. For the same compound, the caspase-3 activation in assay [15] is -2.05% (inactive). Further, the call in assay [5], in assay [7], in assay [8], in [9] and in [13] was inactive. Further, the figures for the activation in [6] and in assay [12] were -2.16% (inactive) and 0.885% (inactive), respectively. For the same compound, the max response in assay [16] is 57%; in assay [17], -8.19% (inactive).
As for `O=[N+]([O-])c1cccc2ccccc12`, the Potency entry in [1] and in [3] was “inactive” throughout. For the same compound, in [15], the caspase-3 activation is -0.0738% (inactive). In addition, the outcome in [18], in assay [9] and in [13] was inactive. The max response in assay [16] was -7.08% and 18.1%. In [12], the activation is -0.404% (inactive) and -0.717% (inactive).
For `CCOc1ccc(N)cc1`, the Potency in assay [14] was > 92 µM (inactive). Moreover, the Potency entry in [2] was “inactive”. Also, the call in assay [5], in assay [8], in assay [9] and in [13] was inactive. For the same compound, the activation is -2.12% (inactive) in assay [6] and -0.228% (inactive) in [12]. Besides, the max response is -3.13% (inactive) in assay [10] and 1.12% (inactive) in assay [17].
For `C=C(C)C(=O)OCC1CO1` (stereo not given), the Potency in [14] is > 92 µM (inactive). Further, the Potency entry in [1] and in assay [2] was “inactive” in each case. Also, the caspase-3 activation in assay [15] is -4.34% (inactive). Besides, the result in assay [5], in assay [7], in assay [8], in assay [9] and in assay [13] was inactive. The results for the activation in assay [6] and in assay [12] were -3.45% (inactive) and 0.768% (inactive), respectively. Also, the figures for the max response in assay [16], in [10] and in assay [17] were -13.4%, 4.24% (inactive) and 1.28% (inactive), respectively.
